Test results as given in PubChem BioAssay (NCATS).
Results filed as inconclusive are left out. Where a call stands in place of a potency, no number is given. A structure can be active in one record and inactive in another. Activity calls are given as the source filed them. Calls follow the shape of the dose curve; as a rule, active = well fitted curve in the direction sought with a large enough effect; inconclusive = small, poorly fitted or top-dose-only effect, or another doubt; inactive = no such curve, though single readings can be large; an effect the other way counts as inactive or inconclusive.

What was measured:
[1] = target: Glutathione peroxidase 1 (Homo sapiens) (UniProt P07203); test: Primary qHTS Assay for Inhibitors of Recombinant Selenoprotein Glutathione Peroxidase 1 (GPX1) (AID 1845191); also: nearly all actives have a fitted effect of over 65% in size
Procedure, shortened: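 NADPH consumption tracked by fluorescence at 340/450 nm between t=0 and t=15 min, room temperature. Final mix: 10 nM GPX1, 100 nM glutathione reductase, 1 mM GSH, 0.5 mM NADPH, 0.5 mM cumene hydroperoxide, 0.01% BSA; 30 min compound–enzyme preincubation.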

[2] = target: Phospholipid hydroperoxide glutathione peroxidase GPX4 (Homo sapiens) (UniProt P36969); test: Primary qHTS Assay for Inhibitors of Recombinant Selenoprotein Glutathione Peroxidase 4 (GPX4) (AID 1845192); also: nearly all actives have a fitted effect of over 65% in size
Procedure, shortened: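 NADPH consumption followed by fluorescence at 340/450 nm, t=0 and after 15 min at room temperature. Reaction started with cumene hydroperoxide (0.5 mM final) after 30 min compound–GPX4 preincubation; final 200 nM GPX4, 100 nM GR, 1 mM GSH, 0.5 mM NADPH.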

[3] = target: Luciferin 4-monooxygenase (Photinus pyralis) (UniProt P08659); test: Primary firefly luciferase (FLuc) qHTS assay for identification of artifact compounds. (AID 1845220); also: nearly all actives have a fitted effect of over 60% in size
Procedure, shortened: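 Compounds sat 15 min at room temperature with 10 uM luciferin and 10 uM ATP (pH 7.6 Tris acetate). Firefly luciferase (10 nM final) was then added, and luminescence was read 5 min later. Data normalized to no-enzyme and DMSO controls were Hill-fitted.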

[4] = Primary fluorescence-based thiol-reactive (MSTI) qHTS assay for identification of artifact compounds. (AID 1845221); also: nearly all actives have a fitted effect of over 65% in size
Procedure, shortened: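 Thiol-reactive compounds detected by quenching of 4 uM MSTI fluorescence (525/598 nm) after 1 h room-temperature dark incubation in PBS pH 7.4, 2% DMSO. qHTS titration; percent inhibition Hill-fitted against Acetyl-MSTI/MSTI controls.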
Potency is read from the fitted curve at half-maximal effect.

Chain of Phospholipid hydroperoxide glutathione peroxidase GPX4 (Homo sapiens) (P36969 whole entry, looked up): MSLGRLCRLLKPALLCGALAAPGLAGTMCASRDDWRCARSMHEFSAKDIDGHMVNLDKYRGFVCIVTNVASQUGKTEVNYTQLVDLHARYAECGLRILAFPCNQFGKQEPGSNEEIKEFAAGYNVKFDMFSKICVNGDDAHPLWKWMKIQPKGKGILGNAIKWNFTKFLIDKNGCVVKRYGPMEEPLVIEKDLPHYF
Chain of Glutathione peroxidase 1 (Homo sapiens) (P07203 whole entry, looked up): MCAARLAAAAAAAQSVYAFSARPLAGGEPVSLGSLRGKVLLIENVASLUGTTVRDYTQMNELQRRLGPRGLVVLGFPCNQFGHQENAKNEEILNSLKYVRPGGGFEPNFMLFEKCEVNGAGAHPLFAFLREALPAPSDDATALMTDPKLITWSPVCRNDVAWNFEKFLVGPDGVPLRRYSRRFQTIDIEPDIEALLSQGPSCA

SMILES	Potency [1]	Potency [2]	Potency [3]	Potency [4]
C[C@@H]1CN(Cc2ccc(F)cc2)[C@@H](C)CN1C(=O)c1cc2c(C(=O)C(=O)N(C)C)cn(C)c2cc1Cl	inactive	inactive	inactive	inactive
N#CC[C@H](C1CCCC1)n1cc(-c2ncnc3[nH]ccc23)cn1	25.5 µM (active)	–	inactive	inactive
COc1cc(Oc2ccnc3cc(OC)c(OC)cc23)ccc1NC(=O)NC(C)c1nccs1 (configuration not stated)	inactive	inactive	inactive	inactive
COc1nc(-c2ccc3c(c2)OCO3)n(-c2ccc(NC(=O)CSc3ccccc3)cc2)n1	inactive	inactive	inactive	inactive
C#Cc1cccc(Nc2ncnc3cc(OCCOC)c(OCCOC)cc23)c1	inactive	inactive	inactive	inactive
O=C1CCCC2=C1C(c1[nH]ncc1Cl)N=C(Nc1nc3ccccc3o1)N2 (configuration not stated)	–	inactive	inactive	inactive
CCOc1cc(C(=O)Nc2ccc(Cl)c(-c3nc4ccccc4[nH]3)c2)cc(OCC)c1OCC	inactive	inactive	inactive	inactive
COc1ccccc1[C@H](c1cccc2ccccc12)[C@@](C)(C#N)C(=O)N1CCC(c2cccc(C(F)(F)F)c2)CC1	inactive	inactive	inactive	inactive
CCC(C)n1ncn(-c2ccc(N3CCN(c4ccc(OC[C@H]5CO[C@](Cn6cncn6)(c6ccc(Cl)cc6Cl)O5)cc4)CC3)cc2)c1=O (some centres not stated)	–	inactive	inactive	inactive
COc1cccc2cc(-c3nc(C4CCC(C(=O)O)CC4)n4ncnc(N)c34)[nH]c12 (configuration not stated)	inactive	inactive	inactive	26.7 µM (active)
OCCn1cc(-c2cnc3nnn(Cc4ccc5ncccc5c4)c3n2)cn1	–	14.3 µM (active)	inactive	inactive
Cc1cc(SCc2sc(-c3ccc(C(F)(F)F)cc3)nc2C)ccc1OCC(=O)O	20.2 µM (active) and inactive	inactive	–	inactive
CNC(=O)c1ccccc1Sc1ccc2c(/C=C/c3ccccn3)n[nH]c2c1	inactive	inactive	1.9 µM (active)	inactive
